Compounds with a hit are over-represented: about 6% of the library has one in this group of screens.
Tau fluor counter: Counterscreen qHTS for Inhibitors of Tau Fibril Formation, Fluorescence Polarization. AID 1463, 2008. tau K18 P301L Alexa594 fluorescence, heparin fibrillization. actives 0.93% (n = 280,000). Potency, µM (titrated, usually from 57.7 µM), for inactives: at the highest dose activity change, negative = decrease; also: nearly all actives have a fitted effect of over 55% in size
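Human K18 P301L tau (15 uM unlabeled plus 0.24 uM Alexa 594-labeled, final) in 100 mM sodium acetate pH 7 was mixed with compound and 20 uM heparin and incubated 6 hr at 37 C.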
Tau FP inhib: qHTS for Inhibitors of Tau Fibril Formation, Fluorescence Polarization; K18 P301L tau heparin fibrillization, Alexa594 FP, 6 h; Potency, µM (doses to about 57.7 µM), without a hit: at the top dose activity, negative = inhibition, usual class: inhibitors; Microtubule-associated protein tau (Homo sapiens), P10636; actives 0.39% (n = 280,000); also: nearly all actives have a fitted effect of over 55% in size
Target sequence (P10636 561-689 P618L limits assumed): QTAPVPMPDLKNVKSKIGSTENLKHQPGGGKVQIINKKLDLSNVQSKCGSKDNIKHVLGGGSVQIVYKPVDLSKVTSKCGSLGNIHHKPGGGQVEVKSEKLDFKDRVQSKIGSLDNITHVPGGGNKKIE
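Steps: dispense K18 P301L tau (15 uM plus 0.24 uM Alexa 594 tracer, final) in pH 7 sodium acetate; add compound; add heparin (20 uM final); incubate 6 hr, 37 C; add ThT (30 uM final); after 1 hr ambient, read FP.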
PLK1 PBD block: qHTS for Inhibitors of PLK1-PDB (polo-like kinase 1 - polo-box domain): Primary Screen; Serine/threonine-protein kinase PLK1 (Homo sapiens), P53350; Plk1 PBD binding of FITC phosphopeptide, fluorescence polarization; Potency, µM, inactives show max response, negative = inhibition, actives largely listed as inhibitors; actives 2.8% (n = 360,000); AID 720504, 2013; also: series mostly up to about 57 µM; nearly all actives have a fitted effect of over 65% in size
Sfp inh: qHTS Assay for Inhibitors of Bacillus subtilis Sfp phosphopantetheinyl transferase (PPTase). 4'-phosphopantetheinyl transferase ffp (Bacillus subtilis), Q9F4F7. Biochemical Sfp PPTase activity, qHTS. Potency, µM, for inactives: largest response in the series, negative = inhibition, most hits filed as inhibitors. actives 3.5% (n = 310,000). AID 1490, 2009;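 also: the enzyme is Sfp with the accession as filed and its product quenches rhodamine fluorescence; 0% = enzyme reaction without inhibitor and -100% = no enzyme wells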
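Compounds were incubated with enzyme (final 15 nM) for 15 min at room temperature before substrate addition started the reaction. Fluorescence at 525 nm excitation, 598 nm emission was recorded immediately and after 30 minutes.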
Tau ThT inhib: qHTS for Inhibitors of Tau Fibril Formation, Thioflavin T Binding. Potency, µM (top dose mostly 57.4 µM), for the others: top-dose activity, negative = inhibition, usual class: inhibitors. actives 2.1% (n = 270,000). Microtubule-associated protein tau (Homo sapiens), P10636. recombinant tau K18 P301L (four-repeat tau fragment), heparin-induced fibrillization, ThT fluorescence. AID 1460, 2008; also: nearly all actives have a fitted effect of over 55% in size
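Heparin-induced fibrillization of the P301L-mutant K18 repeat-domain fragment of human tau was followed by ThT binding in quantitative high-throughput format.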
VDR inhibitor: Inhibitors of the vitamin D receptor (VDR): qHTS | Vitamin D3 receptor (Homo sapiens), P11473 | VDR-SRC2-3 peptide fluorescence polarization, 2 h | Potency, µM, for inactives: max response, negative = inhibition, hits mostly inhibitors | actives 0.93% (n = 400,000)
Target sequence (P11473 whole entry, looked up): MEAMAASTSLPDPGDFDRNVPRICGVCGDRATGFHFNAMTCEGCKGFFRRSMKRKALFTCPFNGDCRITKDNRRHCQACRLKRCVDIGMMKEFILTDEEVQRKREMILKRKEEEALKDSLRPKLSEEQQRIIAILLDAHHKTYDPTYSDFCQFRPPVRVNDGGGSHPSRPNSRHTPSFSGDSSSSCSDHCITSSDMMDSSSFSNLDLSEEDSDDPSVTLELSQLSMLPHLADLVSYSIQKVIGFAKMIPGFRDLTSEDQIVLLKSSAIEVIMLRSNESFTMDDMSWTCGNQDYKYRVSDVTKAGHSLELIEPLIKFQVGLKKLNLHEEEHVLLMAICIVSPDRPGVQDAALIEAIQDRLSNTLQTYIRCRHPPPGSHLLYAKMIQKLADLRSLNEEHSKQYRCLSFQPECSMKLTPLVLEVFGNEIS
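The screen uses fluorescence polarization to detect compounds that interfere with recruitment of the SRC2-3 coactivator peptide to VDR; plates are read after 2 h at room temperature.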
Starred values were filed as active, the others as inactive; ? = inconclusive; · = no result given; [ ] = another dose, or the depositor's remark. Calls follow the shape of the dose curve; as a rule, active = well fitted curve in the direction sought with a large enough effect; inconclusive = small, poorly fitted or top-dose-only effect, or another doubt; inactive = no such curve, though single readings can be large; an effect the other way counts as inactive or inconclusive. Unless noted, % is scaled to controls: 0 for no effect and ±100 for the full control effect; potency is read from the fitted curve at half-maximal effect.

SMILES	Tau fluor counter	Tau FP inhib	PLK1 PBD block	Sfp inh	Tau ThT inhib	VDR inhibitor
NC1=NC2C(N=C(Br)N2[C@@H]2O[C@H]3COP(=O)(O)O[C@@H]3[C@@H]2O)C(=O)N1 (stereo partly drawn)	-4%	-3%	·	4%	-5%	2%
CCCc1cc(=O)[nH]c(Nc2cc(Cl)cc(Cl)c2)n1	?	11µM*	·	·	12%	4%
CC1CN(C(=O)c2nn(C)cc2[N+](=O)[O-])CC(C)O1 (stereo not drawn)	0%	-1%	12µM*	14%	2%	-7%
CN(C)CCN(C(=O)c1ccc(C(=O)c2ccccc2)cc1)c1nc2cc3c(cc2s1)OCO3	·	·	-12%	56µM*	·	-26%
Cn1ccc(=S)c2ccccc21	-4%	-14%	12µM*	35µM*	?	-15%
Cc1ccc(/C=C/C(=O)Nc2ccc(S(=O)(=O)Nc3onc(C)c3C)cc2)cc1	·	·	38µM*	8%	·	18%
Cc1ccc2cc(CCNC(=O)c3ccco3)c(=O)[nH]c2c1	-6%	-5%	-4%	3%	-16%	17%
O=[N+]([O-])c1c(NCCO)cc(N2CCCCCC2)c2nonc12	·	·	-14%	-1%	·	1%
Nc1cc(N)c(OCC(F)(F)F)cc1OCC(F)(F)F	?	13µM*	?	?	3.2µM*	?
Cc1ccccc1C(=O)N(Cc1ccc(N(C)C)cc1)Cc1ccco1	-21%	11%	·	·	?	12%
CCNC(=S)NNc1ccccc1	-16%	?	-11%	35µM*	?	-4%
Cc1noc(C)c1C(=O)N1CCC[C@@]2(CCN(Cc3ccccc3)C2)C1	·	·	·	26%	·	1%
O=C(CCCn1c(=O)[nH]c2ccccc2c1=O)NC1CCCCCC1	-4%	4%	5%	5%	-4%	-14%
COC(=O)Cn1c2ccc(F)cc2c2nc(C)sc21	-9%	-11%	?	-24%	?	79µM*
Cc1cc(-c2n[nH]c(=S)n2-c2ccccc2)nn1C	-5%	0%	4%	79µM*	-5%	-6%
O=[N+]([O-])c1cccc(C=Nc2cccc3ccccc23)c1O	·	·	-9%	3%	·	-4%
C=CCCCCCCCCC(=O)Nc1ncccn1	-5%	-5%	12µM*	21%	-2%	?
CCOc1ccc(C(=O)Nc2ccc3nc(N(CC)CC)cc(C)c3c2)cc1	16µM*[quencher]	9%	·	·	?	-11%
CN(c1ccccc1)C(CNS(=O)(=O)c1ccccc1)c1ccccc1 (stereo not drawn)	?	12%	·	·	-1%	13%
Nc1nc(-c2ccc(-n3nncc3-c3ccco3)cc2)cs1	-31%	9%	-25%	-3%	-23%	-18%
COc1cc(CN(C(=O)c2cccc(C)c2)c2ccccn2)cc(OC)c1OC	-2%	3%	·	·	0%	13%
CCn1c2ccccc2c2cc(NC(=O)CSc3nnc(-c4cccc(OC)c4)n3N)ccc21	16µM*[quencher]	2%	-6%	6%	?	13%
O=C1C=C[C@@H](O)[C@H]2[C@@H]3C(=O)N(C4CCCCC4)C(=O)[C@@H]3CC[C@H]12	-5%[11.6 µM]	-6%[11.6 µM]	·	0%	-8%[11.5 µM]	·
CCOC(=O)c1c(C)nc(C)c(C(=O)OCC)c1-c1cccnc1	-18%	2%	4%	12%	-14%	-8%
O=C(CSc1ccc(-c2ccccn2)nn1)N1CCCC1	-8%	0%	13µM*	45µM*	-4%	71µM*
SMILES	Tau fluor counter	Tau FP inhib	PLK1 PBD block	Sfp inh	Tau ThT inhib	VDR inhibitor
C[C@]12c3[nH]c4cc(-c5ccco5)ccc4c3CCN1C(=O)[C@@H](CC(=O)NCCC1=CCCCC1)C[C@@H]2C(=O)N1CCCCC1	·	·	21µM*	·	·	?
CCn1c(CNC(=O)c2ccc(OC)cc2)nnc1SCC(=O)Nc1ccccc1	-9%	-9%	·	·	-5%	-5%
CCOC(=O)C1=C(C)N(c2ccc(C)c(C)c2)C(=O)/C1=C\c1ccco1	-26%	?	-4%	?	28µM*	-6%
CCn1c(=O)c2c(n3c(=S)[nH]nc13)-c1ccccc1CC21CCCCC1	?	-1%	?	18µM*	?	-16%
CCN(CC)c1cc(C)c2cc(NC(=O)c3cccc(OC)c3OC)ccc2n1	?	14%	·	·	?	13%
CCCCC1(Br)C(=O)N(c2ccccc2)N(c2ccccc2)C1=O	·	·	?	·	·	71µM*
CC1=Nc2ccccc2/C1=C/c1nc(-c2ccc(C)s2)oc1O	5µM*[quencher]	4%	5%	-5%	2.8µM*	-12%
CC1CCN(S(=O)(=O)c2ccc(N/N=C(/C#N)C(N)=O)cc2)CC1	-30%	-7%	-9%	2%	?	19%
Clc1ccccc1OCCSc1nnc(-c2cccs2)o1	-21%	-5%	·	·	?	-7%
COc1cccc(N2C(=O)C3CCCN3C2c2cccs2)c1 (stereo not drawn)	-11%	-10%	-11%	-2%	-9%	-3%
O=C(O)CCCC(=O)Nc1ccc(N=Nc2ccccc2)cc1	-14%	-12%	0%	3%	?	-15%
Cc1ccc(N2CC(c3nnc(NC(=O)c4ccco4)s3)CC2=O)cc1Cl (stereo not drawn)	-1%	8%	·	·	4%	1%
CC1CCN(S(=O)(=O)c2ccc3nc(Nc4cccc(C(F)(F)F)c4)ccc3c2)CC1	?	28µM*	·	·	?	7%
C=CCn1cc(/C=N/Nc2nc3ccccc3[nH]2)c2ccccc21	11µM*[quencher]	1%	-8%	16µM*	7.9µM*	-8%
Cn1cc(S(=O)(=O)c2ccccc2)c(=O)c2cc(Cl)ccc21	·	·	27µM*	20%	·	?
O=c1cc(O)c2sc(Nc3ccc(Cl)c(F)c3)nc2[nH]1	?	13µM*	-3%	?	16µM*	?
Cc1ccc(-c2csc(NC(=O)c3cccc([N+](=O)[O-])c3)n2)cc1	-24%	-7%	1%	9%	-10%	-3%
O=C1c2ccccc2C(c2nnnn2-c2ccc3c(c2)OCCO3)N1Cc1cccs1 (stereo not drawn)	·	·	-15%	·	·	·
CCC[C@@H]1C=C(C(=O)OCC)[C@H](c2ccccc2)N1S(=O)(=O)c1ccc(C)cc1	·	·	-14%	·	·	·
O=C(N/N=C\c1ccc([N+](=O)[O-])s1)c1cncc(Br)c1	?	13%	-23%	-9%	14µM*	-12%
